Experimental data reported in publication PMC11006913.

What was measured:
Test in all cases: PBM; 200 nM protein, PBS
Conditions in all cases: dsDNA, one strand shown
[1] = biological target: HESX1 (Homo sapiens, UniProt Q9UBX0 95-180, R165K)
[2] = biological target: SHOX (Homo sapiens, UniProt O15266 103-189)
[3] = biological target: HESX1 (Homo sapiens, UniProt Q9UBX0 95-180)
[4] = biological target: ALX1 (Homo sapiens, UniProt Q15699 118-204, L144V)
[5] = biological target: ALX3 (Homo sapiens, UniProt O95076 139-225, N203Q)
Sequence of ALX3 (Homo sapiens, UniProt O95076 139-225, N203Q) (O95076 139-225 N203Q): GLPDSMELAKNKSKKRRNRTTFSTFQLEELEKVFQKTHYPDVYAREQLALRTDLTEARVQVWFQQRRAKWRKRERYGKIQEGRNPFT

[6] = biological target: SHOX (Homo sapiens, UniProt O15266 103-189, R173C)
Sequence of SHOX (Homo sapiens, UniProt O15266 103-189, R173C) (O15266 103-189 R173C): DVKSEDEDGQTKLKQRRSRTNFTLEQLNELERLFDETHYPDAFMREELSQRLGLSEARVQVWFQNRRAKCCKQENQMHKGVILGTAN

[7] = biological target: ALX1 (Homo sapiens, UniProt Q15699 118-204, L144R)
Sequence of ALX1 (Homo sapiens, UniProt Q15699 118-204, L144R) (Q15699 118-204 L144R): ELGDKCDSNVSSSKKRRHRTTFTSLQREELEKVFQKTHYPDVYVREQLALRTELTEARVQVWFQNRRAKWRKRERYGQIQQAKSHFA

[8] = biological target: ALX3 (Homo sapiens, UniProt O95076 139-225)
Sequence of ALX3 (Homo sapiens, UniProt O95076 139-225) (O95076 139-225): as the sequence (O95076 139-225 N203Q) above, with Q65N counted along it

[9] = biological target: PROP1 (Homo sapiens, UniProt O75360 56-141)
Sequence of PROP1 (Homo sapiens, UniProt O75360 56-141) (O75360 56-141): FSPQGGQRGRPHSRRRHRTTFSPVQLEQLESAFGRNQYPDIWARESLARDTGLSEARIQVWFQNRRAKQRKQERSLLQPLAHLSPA

[10] = biological target: HESX1 (Homo sapiens, UniProt Q9UBX0 95-180, R109Q)
Sequence of HESX1 (Homo sapiens, UniProt Q9UBX0 95-180, R109Q) (Q9UBX0 95-180 R109Q): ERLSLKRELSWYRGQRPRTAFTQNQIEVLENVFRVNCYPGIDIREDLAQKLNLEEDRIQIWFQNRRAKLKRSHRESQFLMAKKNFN

[11] = biological target: PROP1 (Homo sapiens, UniProt O75360 56-141, R99H)
Sequence of PROP1 (Homo sapiens, UniProt O75360 56-141, R99H) (O75360 56-141 R99H): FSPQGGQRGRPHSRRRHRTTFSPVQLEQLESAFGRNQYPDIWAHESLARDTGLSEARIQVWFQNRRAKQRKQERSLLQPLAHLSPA

[12] = biological target: ALX3 (Homo sapiens, UniProt O95076 139-225, L168Q)
Sequence of ALX3 (Homo sapiens, UniProt O95076 139-225, L168Q) (O95076 139-225 L168Q): as the sequence (O95076 139-225 N203Q) above, with L30Q, Q65N counted along it

[13] = biological target: HESX1 (Homo sapiens, UniProt Q9UBX0 95-180, P111T)
Sequence of HESX1 (Homo sapiens, UniProt Q9UBX0 95-180, P111T) (Q9UBX0 95-180 P111T): as the sequence (Q9UBX0 95-180 R109Q) above, with Q15R, P17T counted along it

[14] = biological target: ALX3 (Homo sapiens, UniProt O95076 139-225, L168V)
Sequence of ALX3 (Homo sapiens, UniProt O95076 139-225, L168V) (O95076 139-225 L168V): as the sequence (O95076 139-225 N203Q) above, with L30V, Q65N counted along it

[15] = biological target: PROP1 (Homo sapiens, UniProt O75360 56-141, F88S)
Sequence of PROP1 (Homo sapiens, UniProt O75360 56-141, F88S) (O75360 56-141 F88S): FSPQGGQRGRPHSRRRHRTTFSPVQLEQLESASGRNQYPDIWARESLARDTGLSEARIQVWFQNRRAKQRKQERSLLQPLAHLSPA

[16] = biological target: HESX1 (Homo sapiens, UniProt Q9UBX0 95-180, F115L)
Sequence of HESX1 (Homo sapiens, UniProt Q9UBX0 95-180, F115L) (Q9UBX0 95-180 F115L): as the sequence (Q9UBX0 95-180 R109Q) above, with Q15R, F21L counted along it

[17] = biological target: ALX1 (Homo sapiens, UniProt Q15699 118-204)
Sequence of ALX1 (Homo sapiens, UniProt Q15699 118-204) (Q15699 118-204): as the sequence (Q15699 118-204 L144R) above, with R27L counted along it

[18] = biological target: ALX3 (Homo sapiens, UniProt O95076 139-225, N203S)
Sequence of ALX3 (Homo sapiens, UniProt O95076 139-225, N203S) (O95076 139-225 N203S): as the sequence (O95076 139-225 N203Q) above, with Q65S counted along it

[19] = biological target: HOXB4 (Homo sapiens, UniProt P17483 148-234)
Sequence of HOXB4 (Homo sapiens, UniProt P17483 148-234) (P17483 148-234): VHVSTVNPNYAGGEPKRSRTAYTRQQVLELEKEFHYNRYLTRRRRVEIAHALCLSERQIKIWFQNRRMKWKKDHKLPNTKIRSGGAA

[20] = biological target: HOXB4 (Homo sapiens, UniProt P17483 148-234, V174I)
Sequence of HOXB4 (Homo sapiens, UniProt P17483 148-234, V174I) (P17483 148-234 V174I): as the sequence (P17483 148-234) above, with V27I counted along it

Sequence of ALX1 (Homo sapiens, UniProt Q15699 118-204, L144V) (Q15699 118-204 L144V): as the sequence (Q15699 118-204 L144R) above, with R27V counted along it
Sequence of HESX1 (Homo sapiens, UniProt Q9UBX0 95-180) (Q9UBX0 95-180): as the sequence (Q9UBX0 95-180 R109Q) above, with Q15R counted along it
Sequence of HESX1 (Homo sapiens, UniProt Q9UBX0 95-180, R165K) (Q9UBX0 95-180 R165K): as the sequence (Q9UBX0 95-180 R109Q) above, with Q15R, R71K counted along it
Sequence of SHOX (Homo sapiens, UniProt O15266 103-189) (O15266 103-189): as the sequence (O15266 103-189 R173C) above, with C71R counted along it

Sequence | binding signal [1] | binding signal [2] | binding signal [3] | binding signal [4] | binding signal [5] | binding signal [6] | binding signal [7] | binding signal [8] | binding signal [9] | binding signal [10] | binding signal [11] | binding signal [12] | binding signal [13] | binding signal [14] | binding signal [15] | binding signal [16] | binding signal [17] | binding signal [18] | binding signal [19] | binding signal [20]
CAATTAAA | 12.6 upbm affinity estimate (log intensity, higher = more binding, comparable within an allelic series) | 12 upbm affinity estimate (log intensity, higher = more binding, comparable within an allelic series) | 12.6 upbm affinity estimate (log intensity, higher = more binding, comparable within an allelic series) | 11.7 upbm affinity estimate (log intensity, higher = more binding, comparable within an allelic series) | 8.41 upbm affinity estimate (log intensity, higher = more binding, comparable within an allelic series) | 9.46 upbm affinity estimate (log intensity, higher = more binding, comparable within an allelic series) | 11.5 upbm affinity estimate (log intensity, higher = more binding, comparable within an allelic series) | 12.6 upbm affinity estimate (log intensity, higher = more binding, comparable within an allelic series) | 11.6 upbm affinity estimate (log intensity, higher = more binding, comparable within an allelic series) | 9.38 upbm affinity estimate (log intensity, higher = more binding, comparable within an allelic series) | 11.6 upbm affinity estimate (log intensity, higher = more binding, comparable within an allelic series) | 10.7 upbm affinity estimate (log intensity, higher = more binding, comparable within an allelic series) | 11.3 upbm affinity estimate (log intensity, higher = more binding, comparable within an allelic series) | 10.3 upbm affinity estimate (log intensity, higher = more binding, comparable within an allelic series) | 7.64 upbm affinity estimate (log intensity, higher = more binding, comparable within an allelic series) | 7.76 upbm affinity estimate (log intensity, higher = more binding, comparable within an allelic series) | 12.2 upbm affinity estimate (log intensity, higher = more binding, comparable within an allelic series) | 8.55 upbm affinity estimate (log intensity, higher = more binding, comparable within an allelic series) |  | 
GTAATTGA | 12.5 upbm affinity estimate (log intensity, higher = more binding, comparable within an allelic series) | 11.9 upbm affinity estimate (log intensity, higher = more binding, comparable within an allelic series) | 12.6 upbm affinity estimate (log intensity, higher = more binding, comparable within an allelic series) | 11.7 upbm affinity estimate (log intensity, higher = more binding, comparable within an allelic series) | 8.3 upbm affinity estimate (log intensity, higher = more binding, comparable within an allelic series) | 9.41 upbm affinity estimate (log intensity, higher = more binding, comparable within an allelic series) | 11.2 upbm affinity estimate (log intensity, higher = more binding, comparable within an allelic series) | 12.4 upbm affinity estimate (log intensity, higher = more binding, comparable within an allelic series) | 11.3 upbm affinity estimate (log intensity, higher = more binding, comparable within an allelic series) | 8.99 upbm affinity estimate (log intensity, higher = more binding, comparable within an allelic series) | 11.5 upbm affinity estimate (log intensity, higher = more binding, comparable within an allelic series) | 10.4 upbm affinity estimate (log intensity, higher = more binding, comparable within an allelic series) | 11 upbm affinity estimate (log intensity, higher = more binding, comparable within an allelic series) | 9.76 upbm affinity estimate (log intensity, higher = more binding, comparable within an allelic series) | 7.49 upbm affinity estimate (log intensity, higher = more binding, comparable within an allelic series) | 7.6 upbm affinity estimate (log intensity, higher = more binding, comparable within an allelic series) | 12.3 upbm affinity estimate (log intensity, higher = more binding, comparable within an allelic series) | 8.44 upbm affinity estimate (log intensity, higher = more binding, comparable within an allelic series) | 13.1 upbm affinity estimate (log intensity, higher = more binding, comparable within an allelic series) | 13.8 upbm affinity estimate (log intensity, higher = more binding, comparable within an allelic series)
CCCAATTA | 13.2 upbm affinity estimate (log intensity, higher = more binding, comparable within an allelic series) | 12.5 upbm affinity estimate (log intensity, higher = more binding, comparable within an allelic series) | 13.1 upbm affinity estimate (log intensity, higher = more binding, comparable within an allelic series) | 11.9 upbm affinity estimate (log intensity, higher = more binding, comparable within an allelic series) | 8.37 upbm affinity estimate (log intensity, higher = more binding, comparable within an allelic series) | 9.78 upbm affinity estimate (log intensity, higher = more binding, comparable within an allelic series) | 11.6 upbm affinity estimate (log intensity, higher = more binding, comparable within an allelic series) | 12.6 upbm affinity estimate (log intensity, higher = more binding, comparable within an allelic series) | 11.6 upbm affinity estimate (log intensity, higher = more binding, comparable within an allelic series) | 9.78 upbm affinity estimate (log intensity, higher = more binding, comparable within an allelic series) | 11.8 upbm affinity estimate (log intensity, higher = more binding, comparable within an allelic series) | 10.7 upbm affinity estimate (log intensity, higher = more binding, comparable within an allelic series) | 11.7 upbm affinity estimate (log intensity, higher = more binding, comparable within an allelic series) | 10.2 upbm affinity estimate (log intensity, higher = more binding, comparable within an allelic series) | 7.5 upbm affinity estimate (log intensity, higher = more binding, comparable within an allelic series) | 8.14 upbm affinity estimate (log intensity, higher = more binding, comparable within an allelic series) | 12.5 upbm affinity estimate (log intensity, higher = more binding, comparable within an allelic series) | 8.52 upbm affinity estimate (log intensity, higher = more binding, comparable within an allelic series) |  | 
ATTAATGC | 8.93 upbm affinity estimate (log intensity, higher = more binding, comparable within an allelic series) |  | 9.02 upbm affinity estimate (log intensity, higher = more binding, comparable within an allelic series) |  |  |  |  |  |  |  |  |  |  |  |  |  |  |  |  | 
CAATTAGA | 12.3 upbm affinity estimate (log intensity, higher = more binding, comparable within an allelic series) | 11.9 upbm affinity estimate (log intensity, higher = more binding, comparable within an allelic series) | 12.5 upbm affinity estimate (log intensity, higher = more binding, comparable within an allelic series) | 11.4 upbm affinity estimate (log intensity, higher = more binding, comparable within an allelic series) | 8.27 upbm affinity estimate (log intensity, higher = more binding, comparable within an allelic series) | 9.38 upbm affinity estimate (log intensity, higher = more binding, comparable within an allelic series) | 11.1 upbm affinity estimate (log intensity, higher = more binding, comparable within an allelic series) | 12.4 upbm affinity estimate (log intensity, higher = more binding, comparable within an allelic series) | 11.4 upbm affinity estimate (log intensity, higher = more binding, comparable within an allelic series) | 8.75 upbm affinity estimate (log intensity, higher = more binding, comparable within an allelic series) | 11.4 upbm affinity estimate (log intensity, higher = more binding, comparable within an allelic series) | 10.4 upbm affinity estimate (log intensity, higher = more binding, comparable within an allelic series) | 10.9 upbm affinity estimate (log intensity, higher = more binding, comparable within an allelic series) | 9.72 upbm affinity estimate (log intensity, higher = more binding, comparable within an allelic series) | 7.51 upbm affinity estimate (log intensity, higher = more binding, comparable within an allelic series) | 7.65 upbm affinity estimate (log intensity, higher = more binding, comparable within an allelic series) | 12.2 upbm affinity estimate (log intensity, higher = more binding, comparable within an allelic series) | 8.34 upbm affinity estimate (log intensity, higher = more binding, comparable within an allelic series) |  | 
